High-throughput results as filed in PubChem.
3CLpro inhibitor – SARS-CoV 3CLpro protease inhibitors, primary screen, biochemical, quenched FRET | Replicase polyprotein 1ab (Severe acute respiratory syndrome coronavirus), P0C6X7 | AID 1706, 2009 | 290,000 compounds, 0.14% hits | inhibition, % at 6 µM | recombinant SARS-CoV 3CLpro, quenched FRET peptide cleavage; in the data active = inhibition above about 12%
PrPC surface inh – inhibitors of human cell surface prion protein PrPC, primary screen, cell-based, TR-FRET | TR-FRET read-out | inhibition, % at 13.8 µM | 370,000 compounds, 0.43% hits; in the data active = inhibition above about 24%
BJeLR viability – MLPCN primary cell-based screen for lethality selective to Ras in HRASV12 cells; inhibition, % (concentration not given with the values); BJeLR (HRASV12) viability, CellTiter-Glo ATP luminescence, 48 h; 300,000 compounds, 0.17% hits; in the data active = inhibition above about 50%
VHR inh abs – VHR1 phosphatase inhibitors, primary screen, biochemical, absorbance, uHTS; Dual specificity protein phosphatase 3 (Homo sapiens), P51452; recombinant VHR phosphatase, pNPP absorbance; inhibition, % at 13.3 µM; 290,000 compounds, 0.52% hits; in the data active = inhibition above about 50%
Target sequence (P51452 whole entry, looked up): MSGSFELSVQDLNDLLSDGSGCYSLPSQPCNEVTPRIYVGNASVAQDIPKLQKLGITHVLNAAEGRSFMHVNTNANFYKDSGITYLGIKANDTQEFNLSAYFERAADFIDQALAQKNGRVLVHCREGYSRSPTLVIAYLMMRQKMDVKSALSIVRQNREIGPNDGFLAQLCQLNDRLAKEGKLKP
Large screens that a line does not name were inactive. Rows were chosen to be rich in hits. Some 1.1% of all compounds tested hit in one or more screens of this group.

CN(C)c1ccc(C(c2nnnn2C(C)(C)C)N2CCN(C(=O)c3ccco3)CC2)cc1 (stereo unspecified)	none
O=c1c(Cc2ccc(Cl)cc2)c(O)ccn1Cc1cccs1	VHR inh abs 50.3
CSCC[C@H](NC(=O)[C@@H]1Cc2ccccc2CN1)C(=O)Nc1ccc2c(c1)OCCO2	none
COc1ccc(N2CCN(C3CCCN(Cc4ccc(F)cc4Cl)C3)CC2)cc1 (stereo unspecified)	VHR inh abs 51
Cc1ccc(C(=O)N2CCc3ccccc32)cc1	none
O=C(O)C1C(c2ccccc2)c2ccccc2C(O)C1CO (stereo unspecified)	none (no result: 3CLpro inhibitor, BJeLR viability, VHR inh abs)
O=C(NC1CCOC1)c1cc(COc2cccc(C(F)(F)F)c2)on1 (stereo unspecified)	VHR inh abs 51.2
O=C(NC1CCCCC1)C(c1ccco1)N(Cc1cccs1)C(=O)Cn1nnc2ccccc21 (stereo unspecified)	none (no result: BJeLR viability)
CC(=O)NC1CCCCN(C)C1=O (stereo unspecified)	none (no result: 3CLpro inhibitor, BJeLR viability, VHR inh abs)
CCOC(=O)C(CC)n1cnc2c(nnn2-c2cccc(OC)c2)c1=O (stereo unspecified)	VHR inh abs 53.0
COC(=O)CCCC(=O)N1CCC(n2nccc2NC(=O)CCOc2ccccc2)CC1	none
Cc1ccc(C(C)(C)C)cc1S(=O)(=O)Nc1nc2ccccc2nc1Cl	PrPC surface inh 26.8
COc1cccc(/C=C2\SC(=O)N(CC(=O)NC3CCS(=O)(=O)C3)C2=O)c1 (stereo unspecified)	VHR inh abs 60
COC(=O)[C@H](CC(C)C)N(CCCc1cn(Cc2ccccc2)nn1)S(=O)(=O)c1ccccc1Br	none (no result: 3CLpro inhibitor, BJeLR viability, VHR inh abs)
OC(CNCC1CCCCC1)COc1ccccc1 (stereo unspecified)	VHR inh abs 51
COC(=O)COc1ccc(Cl)cc1C1Nc2ccccc2C(=O)N1c1ccc(OC)cc1 (stereo unspecified)	none
COc1ccc(OC)c2c1C(=O)C(Cl)=C(Cl)C2=O	BJeLR viability 91.4
CCCCN(C=O)c1c(CC)nc2c(OCc3ccc(Cl)cc3Cl)cccn12	none (no result: 3CLpro inhibitor, BJeLR viability, VHR inh abs)
Cc1ccc(NC(=O)c2ccccc2O)cc1	VHR inh abs 54
COc1ccc(/C=C/c2nc3ccccc3n2C)cc1	BJeLR viability 79.6
COc1ccc(NCC(=O)NN=C2CCS(=O)(=O)c3ccc(F)cc32)cc1	none (no result: 3CLpro inhibitor, BJeLR viability, VHR inh abs)
COc1ccc(CNC(=O)c2ccccc2[N+](=O)[O-])cc1	none (no result: PrPC surface inh)
COc1ccc(N2CCN(C3CCCN(S(=O)(=O)c4ccc(C)cc4C)C3)CC2)cc1 (stereo unspecified)	VHR inh abs 57
O=C(Cc1ccccc1[N+](=O)[O-])NNC(=O)Nc1ccc2c(c1)OCO2	VHR inh abs 50.2
CN(C)c1nc2sc3c(c2c(=O)n1C)CC(C)(C)OC3	VHR inh abs 60
Cc1nc2c(=O)n(C)c(=O)nc-2n(C)n1	PrPC surface inh 25.5
O=C(O)[C@@H]1[C@H]2C[C@H]3c4[nH]c5ccccc5c4CCN3C[C@@H]2CC[C@@H]1O	none (no result: 3CLpro inhibitor, BJeLR viability, VHR inh abs)
O=C(NCc1ccccc1F)Nc1ccc([N+](=O)[O-])cc1	VHR inh abs 56
CCc1nc(N2CCN(C(=O)c3ccco3)CC2)c2oc3ccccc3c2n1	VHR inh abs 51.9
O=C(O)CC(C(=O)O)N1C(=O)/C(=C/C=C/c2ccco2)SC1=S (stereo unspecified)	VHR inh abs 54
C=CS(=O)(=O)N(Cc1ccc(F)cc1)C(=C)C(=O)OC	PrPC surface inh 53.3 (no result: 3CLpro inhibitor, BJeLR viability, VHR inh abs)
CC(=O)c1ccc(NC(=O)Nc2ccncc2)cc1	none
Cc1cc(C)nc(NC(=O)/C=C/c2cccs2)c1	none
O=C1CCC(C(=O)N2CCCC(C(=O)c3ccc4ccccc4c3)C2)=NN1 (stereo unspecified)	VHR inh abs 50
Cc1ccc(NC(=O)c2ccc3nc(N4CCOCC4)sc3c2)c(Cl)c1	VHR inh abs 56
C/C(CC(=O)NCc1ccco1)=N\NC(=O)c1ccc(Cl)cc1Cl	VHR inh abs 52.0
COC(=O)[C@]12C=CCN1[C@@H](c1ccc(OC)c(OC)c1)c1c(c3ccccc3n1S(=O)(=O)c1ccc(C)cc1)C2	none (no result: 3CLpro inhibitor, BJeLR viability, VHR inh abs)
CCOC(=O)c1c2c(n(C)c1C)C(=O)C(=O)c1ccc(Br)cc1-2	BJeLR viability 55.4 (no result: VHR inh abs)
C[C@@H]1CCCCO[C@@H](CN(C)Cc2ccncc2)[C@@H](C)CN([C@H](C)CO)C(=O)c2cc(NC(=O)c3ccccc3)ccc2O1	none (no result: 3CLpro inhibitor, BJeLR viability, VHR inh abs)
O=C(c1ccc(Cl)cc1)N1CCc2ccccc21	VHR inh abs 55.7
Cc1cc(NC(=O)CSc2nc(C(C)(C)C)nc3ccccc23)no1	none
CC(=O)Nc1sc2c(c1-c1nc3ccccc3s1)CCCNC2	none (no result: 3CLpro inhibitor, BJeLR viability, VHR inh abs)
O=C(NCCNC(=O)c1cc(OCC(F)(F)F)ccc1OCC(F)(F)F)Nc1cccc(C(F)(F)F)c1	3CLpro inhibitor 16.4
C[C@@H]1CN([C@@H](C)CO)C(=O)c2cc(Br)cnc2O[C@H]1CN(C)C(=O)Nc1ccc(F)cc1	none (no result: 3CLpro inhibitor, BJeLR viability, VHR inh abs)
O=C1c2ccc([N+](=O)[O-])cc2C(=O)N1Cc1cccnc1	VHR inh abs 52
Cc1ccc(/C=N/NC(=O)c2cc(-c3ccncc3)nc3ccccc23)o1	BJeLR viability 59
Nc1c(C(=O)NCC2CCCO2)sc2nc3c(c(-c4ccco4)c12)CC/C3=C\c1ccco1 (stereo unspecified)	VHR inh abs 101 (no result: BJeLR viability)
NC(=O)CN1C(=O)NC2(CCCc3ccccc32)C1=O (stereo unspecified)	none
CC1CCCN(C(=O)COC(=O)C2=COCCO2)C1 (stereo unspecified)	none (no result: 3CLpro inhibitor, BJeLR viability, VHR inh abs)
CCCN1CCN(C(=O)c2ccc(S(=O)(=O)N(C)c3ccccc3OC)cc2)CC1	none (no result: 3CLpro inhibitor, BJeLR viability, VHR inh abs)
CCOC(=O)C1(C(=O)OCC)N=C(c2ccccc2)C=C1c1ccccc1	none (no result: 3CLpro inhibitor, BJeLR viability, VHR inh abs)
CN1CCn2cnc(C(=O)N3CCN(c4ccccc4)CC3)c2C1=O	none (no result: 3CLpro inhibitor, BJeLR viability, VHR inh abs)
CC(C)c1ccc(NC(=O)c2ccccc2NC(=O)C2CC=CCC2C(=O)O)cc1 (stereo unspecified)	none (no result: BJeLR viability)
C[C@H]1CN([C@@H](C)CO)C(=O)CCCn2cc(nn2)CO[C@@H]1CN(C)C(=O)OCc1ccccc1	none (no result: 3CLpro inhibitor, BJeLR viability, VHR inh abs)
COC(=O)[C@]12CCCCC=C1N(Cc1cccc3ccccc13)C(=O)[C@H](CC(=O)NCCC(C)C)C2	none (no result: 3CLpro inhibitor, BJeLR viability, VHR inh abs)
Cc1ccc(-c2c(C)sc3nc[nH]c(=O)c23)cc1C	VHR inh abs 53.3
O=S(=O)(c1ccc2c(c1)OCCO2)N1CCNCC1	none
CC(C)(C#N)NC(=O)C1CCCN1S(=O)(=O)c1ccc2ccccc2c1 (stereo unspecified)	none
COC(=O)c1sccc1NC(=O)C1CCCCC1C(=O)O (stereo unspecified)	PrPC surface inh 37.1
Cc1ccccc1COC(=O)CNC(=O)c1sc2ccccc2c1Cl	none (no result: 3CLpro inhibitor, VHR inh abs)
Cn1cnc(S(=O)(=O)N2CCCCC2c2cc(C(=O)Nc3ccc(F)c(Cl)c3)no2)c1 (stereo unspecified)	none (no result: 3CLpro inhibitor, BJeLR viability, VHR inh abs)
CC1CCCCC1N(C)C1CCN(C(=O)CNC(=O)/C=C/c2cccc(Cl)c2)CC1 (stereo unspecified)	BJeLR viability 90
CCOC(=O)[C@]12CCC=C1N(CCC1=CCCCC1)C(=O)[C@H](CC(=O)N1CCCCC1)C2	none (no result: 3CLpro inhibitor, BJeLR viability, VHR inh abs)
Cc1ccc(C(=O)N(C)[C@H]2C[C@H]3c4[nH]c5c(-c6cccc(C)c6)cccc5c4CCN3C[C@H]2[C@H](C)O)cc1	none (no result: 3CLpro inhibitor, BJeLR viability, VHR inh abs)
CCCC(C)NC(=O)c1sc2nc3n(c(=O)c2c1C)CCC3 (stereo unspecified)	VHR inh abs 53.7
COc1ccc(-c2cc(-c3nc4ccccn4c3NCc3ccccc3)ccc2OC)cc1	PrPC surface inh 85 (no result: 3CLpro inhibitor, BJeLR viability, VHR inh abs)
CC(=O)Nc1ccc(/C=N/Nc2nc3ccccc3[nH]2)cc1	BJeLR viability 67
CN(C)C(CNc1ccc(S(C)(=O)=O)cc1[N+](=O)[O-])Cc1ccccc1 (stereo unspecified)	VHR inh abs 56
CCCc1nc2c3ccccc3ccn2c1Cc1cccc(F)c1	none (no result: 3CLpro inhibitor, BJeLR viability, VHR inh abs)
COc1ccc(/C=C(/NC(=O)c2ccccc2)C(=O)N2CCOCC2)cc1OC	none
COc1cccc(N(C(=O)CCl)C(C(=O)NCCc2ccccc2)c2cccs2)c1 (stereo unspecified)	BJeLR viability 72
O=C(Oc1c(CN2CCOCC2)cc(Cl)c2cccnc12)c1ccccc1Cl	none
